A selection: hits, their analogues and other compounds. The true share with any hit is near 2.4%.
Nrf2 block: Nrf2 pathway inhibition; A549 ARE-Fluc reporter, luciferase luminescence, 18-24 h; Potency, µM (series often up to 46 µM), without a hit: top-dose activity change, negative = inhibition, actives largely listed as inhibitors; 360,000 tested, 2.1% active; AID 504444; also: % is scaled to controls: 0 for no effect and ±100 for the full control effect; nearly all actives have a fitted effect of over 60% in size
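In this cell-based qHTS, ARE-driven firefly luciferase in A549 cells reports Nrf2 activity; the luminescent signal after BugLite lysis is the measured value, with a prior CellTiter-Fluor read for cell health.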
A549 tox: kills or reduces viability of A549 cells in Nrf2 counter-screen | A549 ARE-Fluc cells, CellTiter-Fluor viability, 18-24 h | Potency, µM (highest dose often 46 µM), for inactives: at the highest dose activity change, negative = cytotoxicity, actives largely listed as inhibitors | 390,000 tested, 0.16% active | AID 504648; also: % is scaled to controls: 0 for no effect and ±100 for the full control effect
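A549 ARE_Fluc cells in 5% FBS OPTI-MEM were exposed to compounds in concentration-response for 18-24 h at 37 deg C. Viability was read by CellTiter-Fluor fluorescence (Ex 405/Em 525) after 30 min, before the luciferase read.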
PINK1 modulator: PINK1 expression modulation; 410,000 tested, 0.2% active; PINK1 immunofluorescence, high-content cytometry, 24 h; Potency, µM (titrated, usually from 76.6 µM), without a hit: top-dose activation (PINK1 increase), usual class: activators; active = well fitted activation curve with a large enough effect; inconclusive = small, poorly fitted or top-dose-only effect; cell line not stated here; also: % of control where 0% means no effect; nearly all actives have a fitted effect of over 65% in size
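PINK1 protein level read as immunofluorescence by microplate cytometer in a fixed, stained stable cell line after 24 h exposure to five compound concentrations, with CCCP as control.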
Epigenetic reg: epigenetic control regulation, reporter derepression; murine LDR cells, GFP reporter derepression, 30 h; Potency, µM (top dose mostly 53.9 µM), without a hit: at the top dose GFP activation, most hits filed as activators; 280,000 tested, 0.2% active; AID 1865; also: % of control where 0% means no effect; nearly all actives have a fitted effect of over 60% in size
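GFP-positive cell count by laser-scanning cytometry (objects 20–120 um) after 30 h, 37 C compound exposure of murine LDR cells; reporter is CMV-GFP integrated at a silenced locus, inducible by HDAC or DNMT inhibitors.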
Nrf2 ARE act: Nrf2 pathway activation; AREc32 ARE-luciferase reporter (MCF7-derived line), luminescence, 24 h; Potency, µM (doses to about 46.1 µM), for inactives: at the highest dose activation, usual class: activators; 410,000 tested, 0.31% active; also: % of control where 0% means no effect; nearly all actives have a fitted effect of over 65% in size
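Luciferase luminescence (Steady-Glo, 30 min at room temperature) served as the read-out of ARE activation in AREc32 cells treated with compounds for 24 hr at 37 deg C.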
Active calls of the source: *; u = inconclusive; x = not tested or not shown; [ ] = remark or other dose. Unless noted, calls follow the shape of the dose curve; as a rule, active = well fitted curve in the direction sought with a large enough effect; inconclusive = small, poorly fitted or top-dose-only effect, or another doubt; inactive = no such curve, though single readings can be large; an effect the other way counts as inactive or inconclusive. Potency is read from the fitted curve at half-maximal effect.

SMILES	Nrf2 block	A549 tox	PINK1 modulator	Epigenetic reg	Nrf2 ARE act
CCCC(C)c1nnc(NC(=O)CCS(=O)(=O)c2ccccc2)s1 (stereo not drawn)	1.5%	0.6%	-0.2%	x	22.4µM*
C[N+](C)(C)CC1CCCC(C[N+](C)(C)C)C1=O (stereo not drawn)	0.5%	-3.7%	0.6%	x	11.2µM*
CC(O)(CS(=O)(=O)c1ccccc1)C(=O)Nc1ccc(C(F)(F)F)cc1 (stereo not drawn)	x	8.4%	-1.5%[38.3 µM]	7.9%	0.1%
O=C(Nc1cccc(C(F)(F)F)c1)C1CCCN1S(=O)(=O)c1cccc2nsnc12 (stereo not drawn)	u	-9.7%	-0.2%	-1.1%	4.0%
NC(=O)c1cc([N+](=O)[O-])cc([N+](=O)[O-])c1	-18.4%	0.5%	0.2%	-2.2%	-1.2%
Cc1cccc(N2CCN(C(=O)CCS(=O)(=O)c3ccc4c(c3)oc(=O)n4C)CC2)c1C	u	3.9%	-0.9%	-1.3%	0.2%
O=C(O)CNC(=O)C(CS)Cc1ccccc1 (stereo not drawn)	10.3µM*	-10.0%	1.9%	-0.1%	0.2%
COC(=O)C1=C(c2ccc(F)cc2OCc2ccccc2)C[C@@H]2CC[C@H]1N2C(=O)NCc1ccccc1Cl	5.17µM*	-15.5%	-0.8%	x	0.1%
COc1ccc(C(=O)NCCn2cc(SC(C)c3ccccc3)c3ccccc32)cc1OC (stereo not drawn)	23.1µM*	-18.8%	18.3%	-1.1%	0.7%
S=C(S)N1CCCC1	5.8µM*	-6.6%	0.2%	u	0.0%
COC(=O)C1=C(c2ccc(C(C)=O)cc2)C[C@@H]2CC[C@H]1N2C(=O)N1CCC(O)(c2ccc(Cl)cc2)CC1	23.1µM*	-16.3%	0.4%	x	5.6%
CC(Cc1ccccc1)NC(N)=O (stereo not drawn)	-1.1%	1.7%	1.2%	4.1%	-0.5%
CCOC(=O)CC1c2ccccc2-n2nncc2CN1Cc1ccc(OC)cc1 (stereo not drawn)	23.1µM*	-10.9%	0.3%	x	0.2%
CCCc1nc2ccc(Br)cc2c(=O)n1-c1ccc([N+](=O)[O-])c(C(F)(F)F)c1	20.6µM*	-23.4%	14.1µM*	-0.9%	6.2%
c1ccc(N2CCN(c3ncnc4c3nc3n4CCCCC3)CC2)cc1	23.1µM*	-16.0%	3.6%	0.8%	-0.4%
O=C1NC(=O)N(Cc2ccc(F)cc2)C(=O)/C1=C\c1ccc(N2CCCC2)cc1	3.5%	4.0%	2.3%	1.1%	-1.2%
CC[C@H](C)[C@H](NC(=O)[C@H](CCCN=C(N)N)NC(=O)[C@H](CCCN=C(N)N)NC(=O)[C@H](CC(C)C)NC(=O)[C@H](Cc1ccccc1)NC(=O)CNC(=O)CNC(=O)[C@@H](N)Cc1ccc(O)cc1)C(=O)O	x	x	x	0.0%	x
Cc1ccc(NC(=O)C2CCN(C(=O)c3cnn(-c4ccccc4)c3-n3cccc3)CC2)cc1Cl	u	-23.9%	2.9%	-3.4%	-0.4%
NC(=O)c1cc(N2CC2)c([N+](=O)[O-])cc1[N+](=O)[O-]	13µM*	u	2.8%	-0.2%	1.3%
O=[N+]([O-])c1ccccc1-c1cc(-c2ccccc2)cc(-c2ccccc2)[n+]1Cc1ccccc1Cl	20.6µM*	u	u	x	-1.9%
CN(C)c1ccc(/C=C/C=C/c2sc3ccccc3[n+]2C)cc1	u	-11.8%	5.01µM*	2.4%	3.5%
Cc1ccccc1NC(=O)c1cc(-c2ccccc2)n(CCCN2CCOCC2)c1C	-28.2%	0.9%	-0.2%	-1.3%	3.0%
O=C(CC1CCCCC1)N1CCC(c2nc(-c3ccc(S(=O)(=O)N4CCCC4)cc3)no2)CC1	20.6µM*	-22.4%	-1.6%[38.3 µM]	0.0%	-0.2%
Cc1cc[n+](Cc2ccccc2)cc1	18.4µM*	-0.6%	-0.8%	x	-0.4%
CC(=O)C1=C(O)[C@@H]2[C@@H]3c4c[nH]c5cccc(c45)C[C@@H]3C(C)(C)N2C1=O	x	x	x	-0.3%	x
SMILES	Nrf2 block	A549 tox	PINK1 modulator	Epigenetic reg	Nrf2 ARE act
Cc1ccc(NC(=O)Nc2cc3c(cc2N2CCCCC2)n(C)c(=O)n3C)cc1Cl	20.6µM*	-19.0%	1.4%	2.4%	0.0%
O=C(N1CCCCCC1)N1CC1	5.7%	-7.5%	0.5%	x	-0.5%
CCCN1CCCC(c2cccc(O)c2)C1 (stereo not drawn)	x	x	x	-1.2%	x
CC(C)c1ccc(Cc2cnc(NC(=O)c3ccc4c(c3)CC(c3ccccc3)OC4=O)s2)cc1 (stereo not drawn)	u	-7.2%	-0.2%	2.7%	-2.2%
Oc1ccc(-[n+]2c(-c3ccccc3)cc(-c3ccccc3)cc2-c2ccccc2)cc1	-21.4%	-10.6%	u	x	-2.1%
CCOC(=O)C(O)(c1ccc(NC(=S)NC(=O)c2ccc(Cl)cc2Cl)c(C)c1)C(F)(F)F (stereo not drawn)	14.6µM*	u	u	1.0%	-0.7%
Cc1ccccc1OCCN=Cc1c(O)n(C)c(=O)n(C)c1=O	20.6µM*	-16.2%	-1.1%	-0.2%	0.8%
Cc1cc(/C=C/c2cccc3sc(C)[n+](CCCCI)c23)ccc1N(CCCl)CCCl	x	x	3.2%	x	x
Cc1cc(O)c2c(c1)C(=O)C13C(=C2O)C(=O)[C@H]2[C@@H](O)[C@@H]1[C@H]1[C@H](O)[C@@H]3C(=O)C3=C(O)c4c(O)cc(C)cc4C(=O)C312 (stereo partly drawn)	u	u	28.2µM*	x	1.4%
COc1ccc(C(=O)C2CCCN(Cc3cnc(C)s3)C2)cc1OC (stereo not drawn)	u	-3.4%	4.1%	-0.1%	-1.1%
COC(=O)c1ccc(N2CCN(C)CC2)c([N+](=O)[O-])c1	0.2%	-3.1%	-0.4%	-1.5%	-0.6%
C=C(C)[C@]12C[C@@H](C)[C@@]34O[C@](Cc5ccccc5)(O[C@@H]1[C@@H]3C=C(COC(=O)Cc1ccc(O)c(OC)c1)C[C@]1(O)C(=O)C(C)=C[C@@H]41)O2	x	x	x	3.3%	x
CNc1ccc2oc(C[C@H]3O[C@]4(CC[C@H]3C)O[C@H]([C@H](C)C(=O)c3ccc[nH]3)[C@H](C)C[C@H]4C)nc2c1C(=O)O	x	x	x	-0.1%	x
Cc1cccc(N2C(=O)CSC23C(=O)N(CC(=O)Nc2cccc(Cl)c2)c2ccccc23)c1 (stereo not drawn)	u	-24.3%	-3.8%	0.0%	-0.1%
CCC(C)C(=O)c1c(O)c(C)c2oc3c(C)c(O)c(C(=O)C(C)CC)c(O)c3c2c1O (stereo not drawn)	x	x	15.8µM*	-2.1%	x
COC(=O)C1=C(c2ccc(F)cc2OCc2ccccc2)C[C@@H]2CC[C@H]1N2C(=O)NCc1ccc(Br)cc1	14.6µM*	-22.1%	0.3%	x	0.0%
